Screening data from PubChem BioAssay.
FBPA coupling cs: counter-screen for Giardia aldolase inhibitors: coupling enzyme system | coupling enzyme system counterscreen, AmpLite Red fluorescence | 0.67% of 290,000 active | activity change, negative = inhibition, % at 58.2 µM, hits read low | AID 2472; in the data active = activity change below about -30%; also: % is scaled to controls: 0 for no effect and ±100 for the full control effect
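Activity here indicates interference with the coupling reaction, not aldolase inhibition. Compounds at 57.5 uM final met coupling enzymes for 10 min at RT; substrate and AmpLite Red detection followed, with a 525/598 nm fluorescence read after 20 min.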
TRb SRC2 PPI: inhibitors of human thyroid hormone receptor beta-SRC2 interaction; P10828; TRbeta-SRC2 peptide binding, fluorescence polarization; receptor liganded with 1 µM T3; Potency, µM (highest dose often 106 µM), inactives show at the highest dose activity change, negative = inhibition, hits mostly inhibitors; 0.065% of 280,000 active; AID 1469;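 also: potency is read from the fitted curve at half-maximal effect; plate controls were bound peptide for no effect and peptide without receptor for full effect; nearly all actives have a fitted effect of over 50% in size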
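Polarization signal, normalized between peptide-alone and full complex controls, measured compound effects on T3-liganded human TRb LBD (0.6 uM) binding 20 nM Texas Red SRC2 peptide after 5 hr.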
KDM4E inh: inhibitors of human JMJD2E histone demethylase; B2RXH2; JMJD2E catalytic domain, FDH-coupled NADH fluorescence (FDH is formaldehyde dehydrogenase); Potency, µM (series often up to 57.1 µM), inactives show top-dose activity change, negative = inhibition, most hits filed as inhibitors; 1.6% of 230,000 active; AID 2147; active = well fitted inhibition curve with a large enough effect, not every such curve was filed as active; inconclusive = small, poorly fitted or top-dose-only effect, or another doubt; inactive = no such curve, though single readings can be large or run the other way;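 also: potency is read from the fitted curve at half-maximal effect; 0% = wells with enzyme and -100% = buffer wells without enzyme; nearly all actives have a fitted effect of over 50% in size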
Target sequence (B2RXH2 1-337 limits assumed): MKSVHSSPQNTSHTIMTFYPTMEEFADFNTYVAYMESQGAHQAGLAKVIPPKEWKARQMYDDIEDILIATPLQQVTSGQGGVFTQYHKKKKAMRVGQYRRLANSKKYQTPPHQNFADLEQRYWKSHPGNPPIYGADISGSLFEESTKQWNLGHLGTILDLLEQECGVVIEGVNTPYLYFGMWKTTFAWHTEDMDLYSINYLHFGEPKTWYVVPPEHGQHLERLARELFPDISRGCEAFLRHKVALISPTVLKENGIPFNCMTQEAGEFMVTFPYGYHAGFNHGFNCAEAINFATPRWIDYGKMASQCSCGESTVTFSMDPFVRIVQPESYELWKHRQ
HttQ103 aggreg: inhibitors of mutant huntingtin aggregate formation in PC12 cells; PC12 HttQ103-GFP aggregates, Acumen cytometry, 40 h; 1.1% of 220,000 active; Potency, µM (titrated, usually from 46.1 µM), without a hit: top-dose activity change, negative = inhibition, actives largely listed as inhibitors; also: potency is read from the fitted curve at half-maximal effect; % is scaled to controls: 0 for no effect and ±100 for the full control effect; nearly all actives have a fitted effect of over 60% in size
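Aggregate formation scored by laser-scanning cytometer (488 excitation, 500–530 emission) in lysed PC12 cells expressing Q103-GFP after 100 nM tebufenozide induction; library tested in dose series, with ATPLite reagent added in the multiplex.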
HTT cytoprotect: Huntington cell model cytoprotection by ATP luminescence | PC12 HTT-Q103 induced, cytoprotection, ATP luminescence, 40 h | 0.14% of 230,000 active | Potency, µM (top dose mostly 56.4 µM), inactives show cytoprotection (ATP increase), actives largely listed as activators | AID 1471; also: potency is read from the fitted curve at half-maximal effect; % of control where 0% means no effect; nearly all actives have a fitted effect of over 45% in size
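PC12 cells stably carrying ecdysone-inducible Htt exon 1 (Q103)–GFP were induced with 100 nM tebufenozide (final) alongside library compounds in a dose series. Cytoprotection was scored as retained ATP by ATPlite luminescence.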
TR SRC2 fluor cs: alters Texas Red total fluorescence, flagging assay interference. TRb/SRC2 Texas Red total fluorescence interference. Potency, µM (titrated, usually from 106 µM), without a hit: at the top dose fluorescence change, negative = quenching. 0.29% of 280,000 active. AID 1479; active = well fitted curve in either direction with a large enough effect; inconclusive = small, poorly fitted or top-dose-only effect; also: potency is read from the fitted curve at half-maximal effect; % is scaled to controls: 0 for no effect and ±100 for the full control effect
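Flags fluorescent or light-absorbing compounds by total fluorescence, S + 2P, at 555 nm excitation and 632 nm emission. Mixture: 20 nM Texas Red SRC2 peptide, 0.6 uM human TRb LBD, 1 uM T3, 5% DMSO; compound exposure 5 h at ambient temperature.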
An asterisk follows results filed as active; ? = inconclusive; · = not tested or not shown; [ ] = another dose, or the depositor's remark. This is a sample that favours compounds with a hit; in the whole collection about 2% have one here. Unless noted, calls follow the shape of the dose curve; as a rule, active = well fitted curve in the direction sought with a large enough effect; inconclusive = small, poorly fitted or top-dose-only effect, or another doubt; inactive = no such curve, though single readings can be large; an effect the other way counts as inactive or inconclusive.

SMILES	FBPA coupling cs	TRb SRC2 PPI	KDM4E inh	HttQ103 aggreg	HTT cytoprotect	TR SRC2 fluor cs
Cc1ccc(NC(=S)NCC(C)CSc2ccc(Cl)cc2)cc1 (centres undefined)	0	-3%	2%	25µM*	-167%	-3%
c1ccc2c(c1)OCC(c1csc3ncnc(N4CCCCC4)c13)O2 (centres undefined)	4	-5%	-7%	11µM*	24%[10 µM]	0%
COc1ccccc1-c1nnc(C2CCN(C(=O)c3cccc(Cl)c3)CC2)o1	·	-3%	·	·	·	0%
Cc1ncc(CO)c(/C=N/NC(=O)c2ccc(Br)cc2)c1O	1	-2%	?	11µM*	40%[10 µM]	-4%
Clc1cccc(-n2cc(-c3ccccc3)c3c(N4CCCCC4)ncnc32)c1	·	1%	·	·	·	-3%
Fc1cccc(Nc2cc(-n3cccn3)ncn2)c1	0	7%	?	13µM*	10%[10 µM]	1%
O=S(=O)(NCCS(=O)(=O)N1CCN(c2cccc(Cl)c2)CC1)c1ccc(F)cc1	·	0%	·	·	·	-6%
Oc1cccc(/C=N/Nc2nn3cnnc3c3ccccc23)c1	1	-8%	-3%	-18%[9.22 µM]	-38%[10 µM]	-2%
COc1ccc2ccccc2c1/C=N/NC(=O)c1cccc(Br)c1	0	-2%	?	-26%	·	-4%
C=CCC(C)(O)c1cccc(Br)c1 (centres undefined)	3	2%	-3%	·	2%	0%
Nc1ccc2[nH]ncc2c1	-42*	4%	?	-29%	·	-1%
CS(=O)(=O)CCC(C(=O)Nc1cccc(C(F)(F)F)c1)N1Cc2ccccc2C1=O (centres undefined)	·	-12%	·	·	·	25µM*[quencher]
CC1(C)CC(=O)C2=C(C1)OC1=C(C(=O)CC(C)(C)C1)C2c1cc([N+](=O)[O-])cc([N+](=O)[O-])c1O	-36*	-4%	2%	-1%[9.22 µM]	-4%[10 µM]	0%
COc1cc(C(=O)Oc2ccccc2/C=N/NC(=O)c2ccc(Cl)cc2)cc(OC)c1OC	0	1%	6%	2.8µM*	-88%[10 µM]	1%
COC1=C(Nc2ccccc2OC)C(=O)c2ccccc2C1=O	-27	-1%	?	-44%[9.22 µM]	-24%[10 µM]	-3%
CCCc1ccc(O)c(N=Cc2cc(Br)cc(OCC)c2O)c1	-5	-3%	16µM*	-9%	?	0%
Cc1ccc(Cl)cc1NC(=O)CC(O)(C(F)(F)F)C(F)(F)F	-1	6%	10%	16µM*	-21%	-2%
COc1cc(NC(=O)Cn2nc(C(F)(F)F)c3c2CCCC3)c(OC)cc1Cl	·	3%	·	·	·	0%
C=CCNC(=O)N1CCc2nc(-c3ccccc3)c3c(c2C1)CO[C@@H](C)C3	3	4%[11.2 µM]	0%[11.4 µM]	·	-4%[10 µM]	-4%[11.2 µM]
COc1ccc(CCNCC(C)c2ccccc2)cc1 (centres undefined)	1	·	·	·	·	·
COC(=O)C1C(O)C(C)C(O)C(C)(O)/C=C\C=C(/C)C(=O)Nc2c(C)c(OC(C)=O)c3c(c2O)C(=O)C(C)=C2OCOC(=C23)/C(C)=C/C(C)(O)C(O)C(C)C1O (centres undefined)	-42*	-1%	3.2µM*	-9%[9.22 µM]	-3%[10 µM]	1%
CCC(=O)NCCCC[C@H](NC(=O)OCc1ccccc1)C(=O)Nc1ccc2c(C)cc(=O)oc2c1	-2	-2%	·	·	·	3%
Cn1c(N)c(C(=O)COC(=O)c2cc(-c3ccco3)nc3ccccc23)c(=O)n(Cc2ccccc2)c1=O	2	6%	?	32%	10µM*	-3%
COCCn1c(C)cc(C2=NNC(=Nc3ccccc3F)SC2)c1C	-6	1%	25µM*	12%	-45%	-8%
Cc1ccc(-c2nc(NC(=O)CSc3nnc(C)s3)ns2)cc1	1	4%	-1%	?	0%	0%
SMILES	FBPA coupling cs	TRb SRC2 PPI	KDM4E inh	HttQ103 aggreg	HTT cytoprotect	TR SRC2 fluor cs
CC(C)Nc1oc(-c2ccccc2)nc1-c1cccc2ccccc12	1	2%	-7%	·	-27%	-2%
CCOC(=O)C1CCC(CN(Cc2ccc(Cl)cc2)S(=O)(=O)c2ccc(Br)cc2)CC1 (centres undefined)	·	-6%	·	·	·	-2%
CN(C)c1ccc2c(O)cc(=O)n(C)c2c1	-37*	?	?	6%	5%	-5%
COc1cc([C@@H]2c3cc4c(cc3[C@@H](OC3OC5COC(C)OC5C(O)C3O)[C@H]3COC(=O)[C@H]23)OCO4)cc(OC)c1O (some centres undefined)	·	1%	·	·	-141%	-1%
CC(C)(C)n1nnnc1C(c1cccs1)N(Cc1ccc(Cl)cc1)CC1CCCO1 (centres undefined)	0	-7%	4%	14µM*	-47%	0%
Cc1[nH]nc2c1C(c1ccc(F)cc1)C(C#N)=C(N)O2 (centres undefined)	5	-1%	-7%	15%	-2%	-3%
COc1cccc(-n2nnnc2S(C)(=O)=O)c1	5	-6%	3%	2.5µM*	-120%	0%
Cc1ccc(Nc2nc3nonc3[nH]c2=O)cc1C	-2	-21%	8%	?	-70%[10 µM]	-2%
CCCOc1nc2c(c(=O)n(C)c(=O)n2C)n1Cc1cccc2ccccc12	0	5%	0%	13µM*	-88%	-2%
COc1ccc(Cl)cc1NC(=O)CN(c1cc(C)cc(C)c1)S(=O)(=O)c1c(C)n[nH]c1C	·	-5%	·	·	·	-1%
CCc1cccc(OCC(=O)Nc2ccc(S(=O)(=O)Nc3cc(C)nc(C)n3)cc2)c1	·	4%	·	·	·	-4%
Cc1cccc2cc(C(c3nnnn3CC3CCCO3)N3CCc4ccccc4C3)c(=O)[nH]c12 (centres undefined)	-44*	3%	?	14%	-14%	3%
O=C1c2cccc3c([N+](=O)[O-])ccc(c23)C(=O)N1c1nccs1	-11	4%	1%	13µM*	-100%	-23%
CC(COCC(C)OC(=O)c1ccccc1)OC(=O)c1ccccc1 (centres undefined)	·	-1%[201 µM]	·	·	·	-3%[201 µM]
CCn1c2c(c(=N)c3c1CCC3)CCC2	4	0%	5%	-3%	0%[10 µM]	0%
CC1=C(CCC(=O)O)c2cc3nc(cc4[nH]c(cc5[nH]c(cc1n2)c(C)c5C(C)O)c(C)c4C(C)O)C(C)=C3CCC(=O)O (centres undefined)	-8	35µM*	-1%	·	·	45µM*[fluorescent]
COc1ccc(-c2cc3nc(N)cc(=O)n3[nH]2)cc1	·	5%	·	·	·	4%
COc1ccc(CCNC(=O)c2ccc3c(c2)N=C(C)c2ccccc2S3)cc1OC	·	-2%	·	·	·	0%
COc1ccccc1CC(=O)N1CCN(c2cccc(C(F)(F)F)c2)CC1	-1	3%	1%	13µM*	11%[10 µM]	-1%
